# Measurements reported in the supplement of paper PMC8728848.
# Only a selection was taken, and the strongest signals are over-represented in it overall.
# What was measured:
# Experiment in all cases: glycan array binding signal (z-score within array); higher = stronger binding
# Conditions in all cases: glycan notation: IUPAC condensed, linker removed; mutation: H262T
# [1] = target: Fuc(a1-2)Gal(b1-3)GalNAc(a1-3)[Fuc(a1-2)]Gal(b1-4)Glc
# Procedure, shortened: (§1)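 Columns mapping to the same glycan were averaged after glycan names were converted to IUPAC-condensed notation. The data come from 3228 arrays in the Consortium for Functional Glycomics database, limited to those with an available protein sequence. Binding is reported as a within-array Z-score averaged across arrays of one protein sequence and across linkers.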
# [2] = target: Fuc(a1-2)Gal(b1-3)GlcNAc(b1-3)[Gal(b1-4)GlcNAc(b1-6)]Gal(b1-4)Glc
# Procedure, shortened: as §1
# [3] = target: Fuc(a1-2)Gal(b1-4)GlcNAc
# Procedure, shortened: as §1
# [4] = target: Fuc(a1-2)Gal(b1-4)GlcNAc(b1-6)GalNAc
# Procedure, shortened: as §1
# [5] = target: Fuc(a1-2)Gal6S(b1-3)GlcNAc6S
# Procedure, shortened: as §1
# [6] = target: Fuc(a1-2)[Gal(a1-3)]Gal
# Procedure, shortened: as §1
# [7] = target: Fuc(a1-2)[Gal(a1-3)]Gal(b1-4)GlcNAc(b1-2)Man(a1-3)[Fuc(a1-2)[Gal(a1-3)]Gal(b1-4)GlcNAc(b1-2)Man(a1-6)]Man(b1-4)GlcNAc(b1-4)GlcNAc
# Procedure, shortened: as §1
# [8] = target: Fuc(a1-2)[Gal(a1-3)]Gal(b1-4)[Fuc(a1-3)]Glc
# Procedure, shortened: as §1
# [9] = target: Fuc(a1-2)[GalNAc(a1-3)]Gal(b1-3)GlcNAc(b1-6)GalNAc
# Procedure, shortened: as §1
# [10] = target: Fuc(a1-2)[GalNAc(a1-3)]Gal(b1-4)GlcNAc(b1-2)Man
# Procedure, shortened: as §1
# [11] = target: Fuc(a1-2)[GalNAc(a1-3)]Gal(b1-4)GlcNAc(b1-6)GalNAc
# Procedure, shortened: as §1
# [12] = target: Fuc(a1-2)[GalNAc(a1-4)]Gal(b1-4)GlcNAc
# Procedure, shortened: as §1
# [13] = target: Fuc(a1-2)[GalNAc(b1-3)]Gal
# Procedure, shortened: as §1
# [14] = target: Fuc(a1-4)GlcNAc
# Procedure, shortened: as §1
# [15] = target: Gal(a1-3)Gal
# Procedure, shortened: as §1
# [16] = target: Gal(a1-3)Gal(b1-3)GlcNAc(b1-6)GalNAc
# Procedure, shortened: as §1
# [17] = target: Gal(a1-3)Gal(b1-4)GlcNAc(b1-2)Man
# Procedure, shortened: as §1
# [18] = target: Gal(a1-3)Gal(b1-4)GlcNAc(b1-6)GalNAc
# Procedure, shortened: as §1
# [19] = target: Gal(a1-4)Gal(b1-4)GlcNAc(b1-2)Man(a1-3)[Gal(a1-4)Gal(b1-4)GlcNAc(b1-2)Man(a1-6)]Man(b1-4)GlcNAc(b1-4)GlcNAc
# Procedure, shortened: as §1
# [20] = target: Gal(b1-3)GlcNAc(b1-6)GalNAc
# Procedure, shortened: as §1
# [21] = target: Gal(b1-3)[Fuc(a1-4)]GlcNAc(b1-2)Man
# Procedure, shortened: as §1
# [22] = target: Gal(b1-4)Glc6S
# Procedure, shortened: as §1
# [23] = target: Gal(b1-4)GlcNAc(a1-6)Gal(b1-4)GlcNAc
# Procedure, shortened: as §1
# [24] = target: Gal(b1-4)GlcNAc(b1-2)[Gal(b1-4)GlcNAc(b1-4)]Man(a1-3)[GlcNAc(b1-4)][Gal(b1-4)GlcNAc(b1-2)[Gal(b1-4)GlcNAc(b1-6)]Man(a1-6)]Man(b1-4)GlcNAc(b1-4)GlcNAc
# Procedure, shortened: as §1
# [25] = target: Gal(b1-4)GlcNAc(b1-3)Gal(b1-4)GlcNAc(b1-3)Gal(b1-4)GlcNAc(b1-2)Man(a1-3)[Gal(b1-4)GlcNAc(b1-3)Gal(b1-4)GlcNAc(b1-3)Gal(b1-4)GlcNAc(b1-2)Man(a1-6)]Man(b1-4)GlcNAc(b1-4)GlcNAc
# Procedure, shortened: as §1
# [26] = target: Gal(b1-4)GlcNAc(b1-3)Gal(b1-4)GlcNAc(b1-3)GalNAc
# Procedure, shortened: as §1
# [27] = target: Gal(b1-4)GlcNAc(b1-6)Gal(b1-4)GlcNAc
# Procedure, shortened: as §1
# [28] = target: Gal(b1-4)GlcNAc(b1-6)GalNAc
# Procedure, shortened: as §1
# [29] = target: Gal(b1-4)GlcNAc(b1-6)[Gal(b1-4)GlcNAc(b1-3)]GalNAc
# Procedure, shortened: as §1
# [30] = target: Gal3S(b1-3)GlcNAc
# Procedure, shortened: as §1
# [31] = target: GalNAc(b1-3)GlcNAc
# Procedure, shortened: as §1
# [32] = target: GlcA3S(b1-3)Gal(b1-4)GlcNAc(b1-3)Gal(b1-4)Glc
# Procedure, shortened: as §1
# [33] = target: GlcNAc(a1-4)Gal(b1-4)GlcNAc
# Procedure, shortened: as §1
# [34] = target: GlcNAc(b1-2)[GlcNAc(b1-6)]Man(a1-6)[GlcNAc(b1-2)Man(a1-3)]Man(b1-4)GlcNAc(b1-4)[Fuc(a1-6)]GlcNAc
# Procedure, shortened: as §1
# [35] = target: GlcNAc(b1-3)Gal
# Procedure, shortened: as §1
# [36] = target: GlcNAc(b1-3)Gal(b1-3)GalNAc
# Procedure, shortened: as §1
# [37] = target: GlcNAc(b1-3)Gal(b1-4)GlcNAc(b1-3)Gal(b1-4)GlcNAc(b1-3)Gal(b1-4)GlcNAc(b1-2)[GlcNAc(b1-3)Gal(b1-4)GlcNAc(b1-3)Gal(b1-4)GlcNAc(b1-3)Gal(b1-4)GlcNAc(b1-6)]Man(a1-6)[GlcNAc(b1-3)Gal(b1-4)GlcNAc(b1-3)Gal(b1-4)GlcNAc(b1-3)Gal(b1-4)GlcNAc(b1-2)Man(a1-3)]Man(b1-4)GlcNAc(b1-4)[Fuc(a1-6)]GlcNAc
# Procedure, shortened: as §1
# [38] = target: GlcNAc(b1-4)GlcNAc(b1-4)GlcNAc(b1-4)GlcNAc(b1-4)GlcNAc(b1-4)GlcNAc
# Procedure, shortened: as §1
# [39] = target: GlcNAc(b1-6)GalNAc
# Procedure, shortened: as §1
# [40] = target: Kdn(a2-3)Gal(b1-3)GalNAc
# Procedure, shortened: as §1
# [41] = target: Kdn(a2-3)Gal(b1-4)GlcNAc
# Procedure, shortened: as §1
# [42] = target: Man(a1-3)[Man(a1-6)]Man(a1-6)[Man(a1-2)Man(a1-3)]Man(b1-4)GlcNAc(b1-4)GlcNAc
# Procedure, shortened: as §1
# [43] = target: Man(b1-4)GlcNAc
# Procedure, shortened: as §1
# [44] = target: Neu5Ac(a2-3)Gal(b1-3)GalNAc
# Procedure, shortened: as §1
# [45] = target: Neu5Ac(a2-3)Gal(b1-3)GalNAc6S
# Procedure, shortened: as §1
# [46] = target: Neu5Ac(a2-3)Gal(b1-3)GlcNAc
# Procedure, shortened: as §1
# [47] = target: Neu5Ac(a2-3)Gal(b1-4)GlcNAc(b1-2)Man(a1-3)[Neu5Ac(a2-3)Gal(b1-4)GlcNAc(b1-2)Man(a1-6)]Man(b1-4)GlcNAc(b1-4)GlcNAc
# Procedure, shortened: as §1
# [48] = target: Neu5Ac(a2-3)Gal(b1-4)GlcNAc(b1-6)GalNAc
# Procedure, shortened: as §1
# [49] = target: Neu5Ac(a2-3)Gal6S(b1-4)GlcNAc
# Procedure, shortened: as §1
# [50] = target: Neu5Ac(a2-3)Gal6S(b1-4)[Fuc(a1-3)]GlcNAc
# Procedure, shortened: as §1
# [51] = target: Neu5Ac(a2-3)GalNAc(b1-4)GlcNAc
# Procedure, shortened: as §1
# [52] = target: Neu5Ac(a2-6)Gal(b1-4)GlcNAc(b1-2)Man(a1-6)[Gal(b1-4)GlcNAc(b1-2)Man(a1-3)]Man(b1-4)GlcNAc(b1-4)GlcNAc
# Procedure, shortened: as §1
# [53] = target: Neu5Ac(a2-6)Gal(b1-4)GlcNAc(b1-3)Gal(b1-3)GlcNAc
# Procedure, shortened: as §1
# [54] = target: Neu5Ac(a2-6)Gal(b1-4)GlcNAc(b1-3)Gal(b1-4)GlcNAc(b1-3)[Neu5Ac(a2-6)Gal(b1-4)GlcNAc(b1-3)Gal(b1-4)GlcNAc(b1-6)]GalNAc
# Procedure, shortened: as §1
# [55] = target: Neu5Ac(a2-6)Gal(b1-4)GlcNAc(b1-3)Gal(b1-4)GlcNAc(b1-6)[Gal(b1-3)]GalNAc
# Procedure, shortened: as §1
# [56] = target: Neu5Ac(a2-6)GalNAc(b1-4)GlcNAc6S
# Procedure, shortened: as §1
# [57] = target: Neu5Ac(a2-6)GlcNAc(b1-4)GlcNAc(b1-4)GlcNAc
# Procedure, shortened: as §1
# [58] = target: Neu5Ac9Ac(a2-3)Gal(b1-3)GlcNAc
# Procedure, shortened: as §1
# [59] = target: Neu5Gc(a2-3)Gal(b1-4)GlcNAc
# Procedure, shortened: as §1
binder,measurement,setting,value
MGL6A (Homo sapiens) (protein) MTRTYENFQYLENKVKVQGFKNGPLPLQSLLQRLCSGPCHLLLSLGLGLLLLVIICVVGFQNSKFQRDLVTLRTDFSNFTSNTVAEIQALTSQGSSLEETIASLKAEVEGFKQERQAVHSEMLLRVQQLVQDLKKLTCQVATLNNNGEEASTEGTCCPVNWVEHQDSCYWFSHSGMSWAEAEKYCQLKNAHLVVINSREEQNFVQKYLGSAYTWMGLSDPEGAWKWVDGTDYATGFQNWKPGQPDDWQGHGLGGGEDCAHFTPDGRWNDDVCQRPYHWVCEAGLGQTSQESH,glycan array binding signal (z-score),[1],-0.173
same,glycan array binding signal (z-score),[2],-0.175
same,glycan array binding signal (z-score),[3],-0.174
same,glycan array binding signal (z-score),[4],7.25
same,glycan array binding signal (z-score),[5],-0.154
same,glycan array binding signal (z-score),[6],-0.171
same,glycan array binding signal (z-score),[7],-0.165
same,glycan array binding signal (z-score),[8],-0.177
same,glycan array binding signal (z-score),[9],5.97
same,glycan array binding signal (z-score),[10],-0.176
same,glycan array binding signal (z-score),[11],5.98
same,glycan array binding signal (z-score),[12],4.51
same,glycan array binding signal (z-score),[13],5.17
same,glycan array binding signal (z-score),[14],-0.173
same,glycan array binding signal (z-score),[15],-0.171
same,glycan array binding signal (z-score),[16],7.68
same,glycan array binding signal (z-score),[17],-0.18
same,glycan array binding signal (z-score),[18],7.07
same,glycan array binding signal (z-score),[19],-0.168
same,glycan array binding signal (z-score),[20],6.2
same,glycan array binding signal (z-score),[21],-0.169
same,glycan array binding signal (z-score),[22],-0.172
same,glycan array binding signal (z-score),[23],-0.172
same,glycan array binding signal (z-score),[24],-0.197
same,glycan array binding signal (z-score),[25],-0.169
same,glycan array binding signal (z-score),[26],-0.172
same,glycan array binding signal (z-score),[27],-0.172
same,glycan array binding signal (z-score),[28],3.65
same,glycan array binding signal (z-score),[29],-0.172
same,glycan array binding signal (z-score),[30],-0.208
same,glycan array binding signal (z-score),[31],0.976
same,glycan array binding signal (z-score),[32],-0.178
same,glycan array binding signal (z-score),[33],-0.173
same,glycan array binding signal (z-score),[34],-0.173
same,glycan array binding signal (z-score),[35],-0.178
same,glycan array binding signal (z-score),[36],-0.166
same,glycan array binding signal (z-score),[37],-0.162
same,glycan array binding signal (z-score),[38],-0.175
same,glycan array binding signal (z-score),[39],5.17
same,glycan array binding signal (z-score),[40],-0.176
same,glycan array binding signal (z-score),[41],-0.161
same,glycan array binding signal (z-score),[42],-0.153
same,glycan array binding signal (z-score),[43],-0.172
same,glycan array binding signal (z-score),[44],-0.16
same,glycan array binding signal (z-score),[45],-0.171
same,glycan array binding signal (z-score),[46],-0.176
same,glycan array binding signal (z-score),[47],-0.123
same,glycan array binding signal (z-score),[48],6.48
same,glycan array binding signal (z-score),[49],-0.173
same,glycan array binding signal (z-score),[50],-0.177
same,glycan array binding signal (z-score),[51],-0.169
same,glycan array binding signal (z-score),[52],-0.172
same,glycan array binding signal (z-score),[53],-0.175
same,glycan array binding signal (z-score),[54],-0.172
same,glycan array binding signal (z-score),[55],-0.166
same,glycan array binding signal (z-score),[56],-0.176
same,glycan array binding signal (z-score),[57],-0.175
same,glycan array binding signal (z-score),[58],-0.175
same,glycan array binding signal (z-score),[59],-0.175
